Laboratory results taken from PubChem BioAssay (NCI).
This is part of a sample that, as a whole, favours compounds with a hit. Of some 79,000 tested, about 15% had one in any assay. Calls of active or inactive are those of the source. No stated cut-off is given here; in the data, active means growth inhibition above about 70%; inactive means the rest.

Experiment: NCI Yeast Anticancer Drug Screen. Data for the sgs1 strain (AID 173);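 further: 0% = growth of vehicle-only control cultures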
Conditions: S. cerevisiae sgs1 mutant, at 3.7 µM, stronger effect = higher value
How it was run: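 Screen format: yeast with repair or checkpoint alterations, compound exposure, growth read relative to vehicle.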

SMILES | growth inhibition
CCN(CC)CC[n+]1ccc2c(C)c3[nH]c4ccc(O)cc4c3c(C)c2c1 | -1% (inactive)
O=[n+]1c2ccc(Cl)cc2n([O-])c2ccc(Cl)cc21 | -27% (inactive)
CCOP(=O)(OCC)C(Cc1ccccc1)N=C(c1ccccc1)c1ccccc1 (centres undefined) | 10% (inactive)
CC[C@@]1(O)C(=O)OCc2c1cc1n(c2=O)Cc2cc3c(N)cccc3nc2-1 | -2% (inactive)
COC1C=COC2(C)Oc3c(C)c(O)c4c(c3C2=O)/C(=N/C2CCC(O)OC2C)C=C(NC(=O)/C(C)=C\C(=O)C2CC2C(O)C(C)C(O)C(C)C(OC(C)=O)C1C)C4=O (centres undefined) | -76% (inactive)
COc1cc2c(c(OC)c1OC)-c1c(cc3c(c1OC)OCO3)CC(C)C(C)(O)C2OC(=O)c1ccccc1 (centres undefined) | -9% (inactive)
O=c1ssc2ncccc12 | 12% (inactive)
O=C1C2C(C(=O)N1c1ccc(OCc3ccccc3)cc1)C1c3ccccc3C2C2CCCCN21 (centres undefined) | -1% (inactive)
COc1ccc(-c2cn(-c3ccc(I)cc3)c3ncnc(N)c23)cc1 | -5% (inactive)
CCOC(=O)C(NC(=O)c1ccccc1)(N1CCN(c2cc3c(cc2F)c(=O)c(C(=O)O)cn3C2CC2)CC1)C(F)(F)F (centres undefined) | 0% (inactive)
C/C(=N\O)C1CC2C=C(C#N)C1N(Cc1ccccc1)C2 (centres undefined) | 1% (inactive)
CC/C(=C(\c1ccccc1)c1ccc(OCCN(C)C)cc1)c1ccccc1 | 1% (inactive)
COc1ccccc1N=NC(C(=O)c1ccccc1)C(=O)c1ccccc1 | -6% (inactive)
CC(O)C(O)C(O)C(/C=N\Nc1ccccc1)=N/Nc1ccccc1 (centres undefined) | 10% (inactive)
COc1ccc(/C=C2\SC(=S)N(/C=C/c3nc4ccccc4[nH]c3=O)C2=O)cc1OC | 14% (inactive)
N#CN=Nc1cc(Cl)c(N=NC#N)cc1Cl | -15% (inactive)
Cc1ccc(S(=O)(=O)Oc2cc(Cl)c(Cl)cc2Cl)cc1 | -14% (inactive)
c1ccc2c(c1)Oc1cccc3cccc-2c13 | 13% (inactive)
O=C(c1ccc(Cl)cc1Cl)C(Cl)Cl | -14% (inactive)
CC(C)C1=CCC2C(=C1)CCC1C(C)(C(=O)O)CCCC21C (centres undefined) (tested in a mixture with another compound) | 24% (inactive)

SMILES | growth inhibition
COc1cc(/C=C2\CCc3ccccc3C2=O)cc(OC)c1OC | 17% (inactive)
CC(=O)[O][Bi]([c]1ccccc1)[c]1ccccc1 | 30% (inactive)
S=C(N/N=C/c1ccccn1)Nc1ccc(Cl)cc1 | -4% (inactive)
COc1cc(CC2CC(c3ccc4c(c3)OCO4)OC2=O)cc(OC)c1OC (centres undefined) | -2% (inactive)
CNC1C(OC2C(OC3C(O)C(O)C(N=C(N)N)C(O)C3N=C(N)N)OC(C)C2(O)CO)OC(CO)C(O)C1O (centres undefined) | 1% (inactive)
NNC(=O)CCc1ccc2ccc3ccccc3c2c1 | 8% (inactive)
Oc1ccc2ccccc2c1C(c1ccc(Cl)cc1)c1c(O)ccc2ccccc12 | -39% (inactive)
CCCCN(CCCC)CCSc1ccc(Cl)cc1 | -7% (inactive)
CCC(C)COC(=O)c1ccc(N=Cc2ccc(C=Nc3ccc(C(=O)OCC(C)CC)cc3)cc2)cc1 (centres undefined) | -2% (inactive)
CC1(C)C(=O)OC(n2cc(F)c(=O)[nH]c2=O)C1=O (centres undefined) | -13% (inactive)
O=[N+]([O-])CC(SCc1ccccc1)c1ccc2c(c1)OCO2 (centres undefined) | 54% (inactive)
COc1cc2c(cc1[N+](=O)[O-])C(=O)C(Br)(Br)CCC2 | 45% (inactive)
OCC1OC(OCC(O)C(O)C(O)C(/C=N/Nc2ccccc2)=N/Nc2ccccc2)C(O)C(O)C1O (centres undefined) | 13% (inactive)
COc1ccc(N=C2C(=O)Nc3ccc(Br)cc32)cc1 | -10% (inactive)
Cn1c(=O)c2ccccc2c2ccccc21 | -1% (inactive)
CC[n+]1ccc2c(C)c3[nH]c4ccc(O)cc4c3c(C)c2c1 | 38% (inactive)
CC(=O)ON1C(=O)c2cccc3cccc(c23)C1=O | 91% (active)
COc1ccc2ccc3ccccc3c2c1C=O | -1% (inactive)
OC1CCCc2c1cc1ccc3cccc4ccc2c1c34 (centres undefined) | -3% (inactive)
